Here are results for 95 compounds from PubChem BioAssay AID778 (Sanford-Burnham Center for Chemical Genomics, 2007).

Among all 96,000 compounds or so, about 20,000 (21%) were called active.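 How the source made its calls: active means CYP2C19 inhibition above a set limit at 5 µM in the primary screen (cut at about 50% in these data); inactive means the rest.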 Not all results are given here.

Chain of Cytochrome P450 2C19 (Homo sapiens) (P33261 whole entry, looked up): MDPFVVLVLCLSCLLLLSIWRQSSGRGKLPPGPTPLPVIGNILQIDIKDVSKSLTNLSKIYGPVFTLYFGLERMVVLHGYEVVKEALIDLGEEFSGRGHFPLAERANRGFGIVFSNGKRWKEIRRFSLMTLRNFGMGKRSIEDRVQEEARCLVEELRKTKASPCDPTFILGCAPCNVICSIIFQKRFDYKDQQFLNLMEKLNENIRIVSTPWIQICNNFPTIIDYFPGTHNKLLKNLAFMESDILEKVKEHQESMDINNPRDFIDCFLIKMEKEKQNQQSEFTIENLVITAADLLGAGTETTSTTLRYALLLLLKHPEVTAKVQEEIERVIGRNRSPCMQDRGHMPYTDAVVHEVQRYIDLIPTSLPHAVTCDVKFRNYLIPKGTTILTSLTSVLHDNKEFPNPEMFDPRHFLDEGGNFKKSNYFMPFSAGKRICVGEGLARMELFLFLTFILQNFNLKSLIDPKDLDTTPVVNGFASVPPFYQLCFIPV

The experiment addresses Cytochrome P450 2C19 (Homo sapiens) (UniProt P33261). Briefly: blockers of cytochrome P450 2C19 activity – biochemical, luminescence, ADME assay, primary screen (AID 778).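 Further: plate controls were negative control wells for no effect and 2.5 mM tranylcypromine positive control for full effect.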 The note with it: CYP2C19 Supersomes, luciferin-H EGE luminescence, 30 min; at 5 µM; hits give high values.
Consider `COCCNS(=O)(=O)c1cc(Br)ccc1OC`, for which the inhibition was 66.9% (active).
For `N#CC(=C1SC=CS1)c1nc(-c2ccccc2)cs1` the value was 65.1% (active).
For `Cc1cc(C)c(S(=O)(=O)N2C=CC(C(F)(F)F)=NCC2)c(C)c1` the value was 19% (inactive); for `C/C(N)=C(\C#N)C(=O)NCCc1ccccn1`, -6.3% (inactive); for `O=C(Nc1nncs1)c1ccccc1NS(=O)(=O)c1cccs1`, 46.2% (inactive).
To `Cc1c(C)c2cc3c4c(oc3c(C)c2oc1=O)CCCC4` belongs -0.1% (inactive); to `Oc1ccc(Cl)cc1/C=N/c1nc2ccccc2[nH]1`, -20.9% (inactive).
With `CSc1nnc2c(n1)OC(c1ccsc1)N(C(C)=O)c1ccccc1-2` (stereo not given), the inhibition was 5.9% (inactive).
To `Cc1nnc2sc(-c3ccco3)nn12` belongs -0.9% (inactive).
For `Cc1cc(O)ccc1-c1cnc2ccccc2n1` the value was 60.7% (active); for `CCCc1nc(SCC(=O)Nc2ccccc2OC)c2c(=O)n(C)c(=O)n(C)c2n1`, 41% (inactive).
For `CCOc1ccc(NC(=O)Nc2cc(C)on2)cc1` the value was 22.7% (inactive); for `CCOC(=O)C(CC)Sc1ncnc2c1nnn2-c1ccc(F)cc1` (stereo not given), 10.5% (inactive); for `COc1ccc(OC)c(N=Cc2c(O)[nH]c3ccccc23)c1`, 7.7% (inactive).
`CC(=O)c1c(N2CCOCC2)nc(=S)n(Cc2ccccc2)c1C`: the inhibition is 12.8% (inactive).
With `O=C(NC1CCC(O)CC1)c1ccc(S(=O)(=O)NCc2ccco2)cc1` (stereo not given), the inhibition was -9% (inactive).
For `COc1nc(-c2ccc(Cl)cc2)ccc1-c1noc(-c2cccs2)n1` the value was 7% (inactive).
Consider `CCCCc1nnc(NC(=O)CSc2nc(C)cc(=O)[nH]2)s1`, for which the inhibition is 4.3% (inactive).
To `CCOC(=O)c1c(C2CC2)csc1NC(=O)CSCc1c(C)noc1C` belongs 64% (active); to `CCOC(=O)N1CCN(C(=O)CSc2nnc(-c3c[nH]c4ccccc34)n2CCOC)CC1`, 4.5% (inactive).
For `O=C(N/N=C\c1ccc(-c2ccc(Cl)c(Cl)c2)o1)C(=O)N1CCCC1` the value was 16.3% (inactive).
For `Cc1cc(C)c(NC(=O)CS(=O)CC(=O)Nc2cccnc2)c(C)c1` (stereo not given) the value was 13.1% (inactive).
With `N/C(=N\OC(=O)c1cc(-c2ccccc2)nc2ccccc12)c1ccncc1`, the inhibition is 29.8% (inactive).
With `CC(=O)c1c(C)[nH]c(C(=O)NCc2ccc(C)cc2)c1C`, the inhibition was 43.8% (inactive).
To `COc1ccc2ccccc2c1CNCc1ccccn1` belongs 15.9% (inactive); to `CSc1nc2ccc(S(=O)(=O)N3CCc4ccccc43)cc2s1`, 47.8% (inactive).
For `O=C(c1cccc2ccccc12)N1CCN(c2ccccc2F)CC1` the value was 35.4% (inactive); for `Cc1ccc2c(c1)N(CC(=O)N1CCCc3ccccc31)C(=O)C(C)O2` (stereo not given), 34.4% (inactive).
For `N#CC(C(N)=O)=C1CCC2(CC1)OCCCCO2` the value was 24.1% (inactive); for `Cn1c(C(=O)NCCN2CCc3ccccc3C2)cc2c(=O)[nH]c3ccccc3c21`, 14.8% (inactive); for `C=CCN(C(=O)Nc1ccc2oc(C)nc2c1)c1ccccc1`, 14.7% (inactive).
As for `COc1ccc(Cc2nnc(NC(=O)Cc3cccs3)s2)cc1`, the inhibition is 17.2% (inactive).
As for `CC1(C)CC(O)C(CCC(O)c2ccccc2)C(C)(C)N1` (stereo not given), the inhibition was -6.9% (inactive).
To `CCOc1ccc2nc(N3CCCN(C(=O)Nc4ccccc4C)CC3)c(C#N)cc2c1` belongs 89.4% (active); to `O=C(Nc1ccccc1)c1nnsc1S(=O)(=O)c1ccc(Cl)cc1`, 19.5% (inactive); to `Cc1ccc(S(=O)(=O)N2CCC(C(=O)N[C@@H](C)C(=O)NCCc3ccccc3)CC2)cc1`, 10.5% (inactive).
To `O=C(Nc1cccn(Cc2c(Cl)cccc2Cl)c1=O)c1ccc(Cl)cc1` belongs 79.9% (active).
With `CC(C)Cn1cnc2c1c(=O)n(CC(O)c1ccccc1)c(=O)n2CC(C)C` (stereo not given), the inhibition is 58.8% (active).
To `CCC1CCCCN1CCNC(=O)c1[nH]c(C)c(C(C)=O)c1C` (stereo not given) belongs 2.4% (inactive); to `CN1CCN(CC(=O)C23CC4CC(CC(C4)C2)C3)CC1`, 12% (inactive).
Consider `COc1cccc(-c2nnc(N(C)C(=O)c3ccno3)s2)c1`, for which the inhibition was 11.1% (inactive).
For the compound `CCCCNC(=O)CSc1nnc(-c2ccco2)n1C`, the inhibition was 20% (inactive).
For `CSc1ccc(C#N)cc1NC(=O)c1ccc(Cl)cc1` the value was 3% (inactive); for `NC(=S)c1ccc(C(N)=S)o1`, 60.2% (active).
For `Nc1nc(C23CC4CC(CC(C4)C2)C3)cs1` the value was 40.8% (inactive); for `CCCCOc1ccc(CSC(=N)N)cc1[N+](=O)[O-]`, 16.6% (inactive).
For `CCOC(=O)c1c(-c2ccc(C)cc2C)csc1NC(=O)CSc1nnnn1C` the value was 27.2% (inactive); for `COc1ccccc1NC(=O)CSc1nnc(Cc2cccn2C)n1-c1ccc(F)cc1`, 66.3% (active); for `CSCCC(NC(N)=O)C(=O)N(C)CC(=O)Nc1ccc(C)cc1` (stereo not given), 3.3% (inactive).
On to `CC(C)(C)n1nnnc1C(c1cccs1)N(Cc1cccnc1)CC1CCCO1` (stereo not given), for which the inhibition is 31.5% (inactive).
For `CCc1nc(Nc2ccc3nccnc3c2)c2oc3ccccc3c2n1` the value was -11.6% (inactive).
With `CN(C)c1ccc(NC(=O)c2ccncc2)c2ccccc12`, the inhibition is 90.3% (active).
To `CCc1ccc(C(=O)CSc2nnc(C)c(=O)[nH]2)cc1` belongs 19.3% (inactive); to `NC(=O)Cn1c(=O)oc2ccccc21`, -6.4% (inactive).
To `O=C(COc1ccc(F)cc1)N(CC1=CCS(=O)(=O)C1)c1ccccc1` belongs -5.1% (inactive); to `c1csc(-c2nc(-c3ccncc3)no2)c1`, 72.2% (active); to `COc1ccc(N(CC(=O)NC2CCCCC2)S(=O)(=O)c2c(C)[nH]c(=O)[nH]c2=O)cc1`, 11.3% (inactive).
For `Cc1nc(-c2ccc(NC(=O)c3cccs3)cc2)cs1` the value was 12.8% (inactive); for `Cc1noc(C)c1C(=O)Nc1ccccn1`, 14.4% (inactive).
For `CCCS(=O)(=O)C(=C1Nc2ccccc2N1)S(=O)(=O)CCC`, the inhibition was 8.6% (inactive).
For `O=C1c2cccc3cccc(c23)N1CN1CCN(c2ccccn2)CC1` the value was 1.9% (inactive); for `CCOC(=O)Cc1csc(NC(=O)CSc2nc(C)cc(=O)[nH]2)n1`, 12.8% (inactive); for `COc1ccc(S(=O)(=O)Nc2ccc3c(c2)OCO3)cc1Cl`, 100% (active).
For `Cc1cc(C)nc(NC(=O)Nc2ccccc2C(F)(F)F)n1` the value was 21% (inactive); for `Nn1cnnc1N/N=C/c1cc([N+](=O)[O-])c(Cl)cc1Cl`, 15.9% (inactive); for `CCSc1nc(-c2ccc(OC)cc2)cc(-c2ccc(OC)cc2)c1C#N`, 32.3% (inactive).
To `COc1cc(OC)cc(C(=O)NCCSCc2ccco2)c1` belongs 35% (inactive); to `Cc1nc(CNS(=O)(=O)c2cccnc2)cs1`, 19.3% (inactive).
As for `O=C(Nc1cccnc1)c1ccc2c(c1)OCO2`, the inhibition is 35.6% (inactive).
For `CCOc1ccc(NC(=O)CN(C)CC(=O)Nc2cccc(Cl)c2C)cc1OCC` the value was 21.6% (inactive); for `O=C1OC(NC(=O)c2ccccc2)C(N2CCOCC2)=C1Cl` (stereo not given), 52.8% (active).
For `Fc1ccc(N2N=C(c3cccs3)CC2c2ccco2)c(F)c1` (stereo not given) the value was 2.3% (inactive).
For `Fc1ccc(Br)cc1/C=N/n1cnnc1`, the inhibition is 13.9% (inactive).
To `Cc1ccc(C(C(=O)NC2CCCCC2)N(C(=O)c2csnn2)C2CC2)o1` (stereo not given) belongs 50% (active); to `CCc1cc(=O)oc2cc(C)cc(OC(C)C(=O)O)c12` (stereo not given), -4.4% (inactive).
With `COC(=O)c1nc(NC(=O)c2ccc(Cl)cc2)n[nH]1`, the inhibition was -2.9% (inactive).
For `Cn1c(=O)n(CCc2ccccc2)c(=O)c2c1nc1n2CCCN1c1ccccc1` the value was 14.9% (inactive).
For `O=C(CNS(=O)(=O)c1cccc(C(F)(F)F)c1)Nc1ccccc1F` the value was 74.7% (active); for `Cc1ccc2nc(NCCCNC(=O)c3cnccn3)c(C#N)cc2c1`, 17.1% (inactive); for `O=C(CN1CCCCCC1)Nc1ccc(Br)cc1Br`, 42.6% (inactive).
To `CC(N=Cc1nc(-c2ccccc2)oc1O)c1ccccc1` (stereo not given) belongs 71.8% (active); to `CN(c1nc2ccccc2n2c(-c3ccco3)nnc12)S(=O)(=O)c1ccccc1`, 1.3% (inactive); to `Cc1ccc(NC(=S)N/N=C2/CCCc3c(C)cc(C)cc32)cc1`, -4.5% (inactive).
Take `Cc1ccc(Nc2nc(-c3sc(NC(=O)c4ccccc4)nc3C)cs2)cc1`: the inhibition was 17.1% (inactive).
To `CC(=O)c1nn(-c2cccc(Br)c2)cc1C(=O)c1cccc2ccccc12` belongs 9.4% (inactive); to `Cc1ccccc1OC/C(O)=C(\C#N)c1nc2ccccc2[nH]1`, 38.3% (inactive); to `C=CC[n+]1c(-c2ccc(C)cc2)csc1NNC(=O)Nc1ccccc1`, 18% (inactive).
For `COc1cc(C2C(C#N)=C(C)NC3=C2C(=O)CC(C)(C)C3)ccc1O` (stereo not given) the value was 20.5% (inactive).
For `Cc1ccc(S(=O)(=O)C(C#N)c2nc3ccccc3nc2N2CCCC2)cc1C` (stereo not given) the value was 96.8% (active); for `Cc1noc(C)c1S(=O)(=O)NCCc1ccc(S(N)(=O)=O)cc1`, -13.5% (inactive); for `CCc1c(C)nc2ncnn2c1N1CCC(C(=O)NCc2ccc3c(c2)OCO3)CC1`, 17.6% (inactive).
As for `CCOc1ccc(C(=O)NC2CCN(S(=O)(=O)CC)CC2)cc1`, the inhibition was 9.1% (inactive).
To `Cc1ccc(-n2ncc3c(=O)[nH]cnc32)c(C)c1` belongs -3.8% (inactive).
For `CCc1ccccc1N(CC(=O)NCCSCc1ccco1)S(C)(=O)=O` the value was 24% (inactive); for `CC1(C)C2CCC1(C)C(OC(=O)CCn1ccnc1)C2` (stereo not given), 99.5% (active).
